Experimental findings from PubChem BioAssay AID449762 (Southern Research Specialized Biocontainment Screening …, 2010) are described below.

The whole screen tested about 330,000 compounds, of which about 1,900 (0.58%) were called active. About 4% were inconclusive and are not listed. Not all results are given here. Potency and affinity values are given separately. Values without a mark were called inactive. Rule as the data show it: inconclusive = inhibition above about 70% without an active follow-up result; inactive = below that.

The term inhibition denotes the drop in the measured response relative to a control, in per cent.

This test in a line: M. tuberculosis growth inhibition, HTS (AID 449762).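 Also: bacterial growth assessed after seven days of incubation.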 As to conditions: M. tuberculosis H37Rv growth inhibition, 7H9 media; at 25 µM; stronger effect = higher value.
For the compound `CCCCn1c(N)c(N(CCOC)C(=O)c2cccc(S(=O)(=O)N3CCCCCC3)c2)c(=O)[nH]c1=O`, the inhibition is -2.07%.
Turning to `CC(=O)Oc1cccc(N2C(=O)c3ccccc3C2=O)c1`, the inhibition is -13.4%.
With `CC(=O)Oc1ccc(C#C/C=C2\c3ccccc3C(=O)N2c2ccccc2)cc1` the figure was 22.6%; with `Cc1nc2c(cc1NC(=O)C(C)(C)C)nc(C)n2Cc1ccccc1`, -8.25%; with `Nc1ccc2oc(-c3ccccc3Cl)cc(=O)c2c1O`, -3.11%.
As for `O=c1cc(-c2ccccc2Cl)oc2cccc(O)c12`, the inhibition is 1.24%.
In the case of `COc1ccccc1N(CC(=O)NCCSC(C)(C)C)S(C)(=O)=O` it was 2.68%; in that of `CN1CCN(CC(=O)Nc2c(C(=O)c3ccccc3)oc3ccccc23)CC1`, 3.75%; in that of `COc1ccc2oc(C(=O)c3ccccc3)c(NC(=O)CN3CCN(C)CC3)c2c1`, 15.4%.
With `COC(C[C@@H]1O[C@H]1C(=O)COCc1ccccc1)OC` the figure was -5.79%; with `O=C(Cn1ccc([N+](=O)[O-])n1)NCc1cccnc1`, 4.03%.
With `CCCCSC1(SCCCC)N=C(N)C2(C#N)C(c3ccccc3)NC(C)=CC12C#N` (centres undefined) the figure was -0.17%; with `CCCC(=O)Nc1ccccc1NC(=O)CCC`, 0.31%.
`CCC(=O)Nc1cccc2ccccc12`: the inhibition was -0.62%.
In the case of `COc1ccc(C(=O)N(c2ccc(OC)cc2)S(=O)(=O)c2cccs2)cc1` it was 4.22%; in that of `NC(=O)CSc1nc2cc(Cl)ccc2c(=O)n1C1CCCCC1`, -1.2%; in that of `COc1ccc(-c2cc3c(=O)n(CC(=O)NCc4ccccc4OC)ncn3n2)cc1`, -8.29%.
In the case of `C/C(=N/NC(=O)c1cccs1)c1ccc(N2CCOCC2)cc1` it was -6.32%; in that of `CC(=O)N1c2ccccc2C(C)(c2ccccc2)CC1(C)C` (centres undefined), -5.59%; in that of `CC1(c2cccc([N+](=O)[O-])c2)CC(C)(C)N(C(=O)c2ccccc2)c2ccccc21` (centres undefined), 1.14%.
`Cc1cc(C)c(S(=O)(=O)c2ccccc2C)c(SCC(C)C)n1`: the inhibition is 11%.
In the case of `Cc1ccc(/C=N/n2cnc3sc(-c4ccccc4)cc3c2=O)o1` it was 44.5%; in that of `Cc1sc2ncn(/N=C/c3ccco3)c(=O)c2c1C`, -10.2%; in that of `CCCCn1nnnc1SCC(=O)Nc1cccc(C)c1`, 7.62%.
With `COc1ccc(CCN(C)C(=O)c2ccc(COc3ccccc3)o2)cc1OC` the figure was 2.55%; with `CC(O)(CS(=O)(=O)Cc1ccccc1)c1ccccc1Cl` (centres undefined), -7.18%.
In the case of `Cn1cnnc1SCC(=O)Nc1nc(-c2ccc(F)cc2)cs1` it was -5.61%; in that of `CCCn1c(N2CCN(CC(=O)Nc3ccc4c(c3)OCCO4)CC2)nc2ccccc21`, -1.09%; in that of `O=C(Nc1cc(N2CCOCC2)ncn1)NC1(C(F)(F)F)Oc2ccccc2O1`, -1.34%.
On to `O=C(NCCN1CCOCC1)NC1(C(F)(F)F)Oc2ccc(Cl)cc2O1` (centres undefined), for which the inhibition is 66.9%.
Regarding `CCOC(=O)c1[nH]c2ccc(OCC)cc2c1NC(=O)CN1CCN(c2ccccc2)CC1`, the inhibition is -2.46%.
As to `CCOC(=O)c1[nH]c2ccc(F)cc2c1NC(=O)CN1CCc2cc(OC)c(OC)cc2C1`, the inhibition is 11.2%.
As to `CNC(=S)N(C)CCc1cc2c(c(OC)c1C=C1C(=O)NC(=O)NC1=O)OCO2`, the inhibition is -4.55%.
In the case of `Cc1cc(C(=O)N[C@@H](c2ccccc2)[C@]2(C)C[C@H]2[C@@H](C)C(=O)Nc2ccc3ccccc3c2)no1` it was 49.4%; in that of `C[C@@H](C(=O)Nc1ccc2ccccc2c1)[C@@H]1C[C@@]1(C)[C@@H](NC(=O)c1ccccc1)c1ccccc1`, 27.7%; in that of `Cc1ccc(/C=C/C(=O)N2CCN(S(=O)(=O)c3cccs3)CC2)o1`, -4.62%.
With `Cc1ccc(S(=O)(=O)N2CCN(Cc3nc4sc5c(c4c(=O)[nH]3)CCCC5)CC2)cc1` the figure was 1.29%.
In the case of `CC(C)c1ccc(/C=N/NC(=O)c2c(Cl)cnn2C)cc1`, the inhibition is -0.44%.
In the case of `Cc1ccc(S(=O)(=O)Oc2ccc(/C=N/NC(=O)c3c(Cl)cnn3C)cc2)cc1` it was 25.4%; in that of `Fc1ccc(CN2CCN(c3ccc(Cl)cc3)CC2)cc1`, 9.18%.
With `CCn1c(N)c(C(=O)NCc2cccnc2)sc1=S` the figure was -1.76%; with `CC(/C=N/n1c(-c2cc(C)[nH]n2)n[nH]c1=S)=C\c1ccccc1`, -2.29%; with `S=c1[nH]nc(C2CCCCC2)n1/N=C/C(Cl)=C\c1ccccc1`, -11%.
With `Cc1cc(-c2n[nH]c(=S)n2/N=C/C(Cl)=C/c2ccccc2)n[nH]1` the figure was 1.35%; with `S=c1[nH]nc(C2CCCCC2)n1/N=C/c1ccccc1`, 9.46%.
Consider `Fc1cccc2sc(Nc3nc4cc5c(cc4s3)OCCO5)nc12`, for which the inhibition was 45.4%.
In the case of `Cc1c(Cl)cccc1NC(=S)N(CCN(C)C)C(C)c1ccccn1` (centres undefined) it was 0.24%; in that of `CCO[C@@H]1OC(C(=O)Nc2ccccc2)=C[C@H](c2ccc3c(c2)OCO3)[C@H]1CCCO`, 13.4%.
Regarding `COc1cc(NC(=O)COC(=O)c2cc(S(=O)(=O)N3CCCCC3)ccc2Cl)c(C)cc1[N+](=O)[O-]`, the inhibition is -2.58%.
In the case of `CCN1C(=O)[C@H]2[C@@H](c3ccc(-c4ccc(C(C)=O)cc4)cc3)N3CCC[C@@]3(C(=O)OC)[C@H]2C1=O` it was 21.2%; in that of `COc1ccc(C2c3[nH]c4ccccc4c3C[C@H]3C(=O)N(C4CCN(Cc5ccccc5)CC4)CC(=O)N23)c(OC)c1` (some centres undefined), 30.2%; in that of `CCOc1ccc(C2c3[nH]c4ccccc4c3C[C@H]3C(=O)N(C4CC4)CC(=O)N23)cc1OC` (some centres undefined), 4.59%.
With `COc1ccc(-c2nc3c(s2)CN(S(C)(=O)=O)CC3)cc1OC` the figure was -6.59%.
In the case of `Cc1nn(-c2ccccc2)c(Cl)c1C(=O)N(C)CC(=O)Nc1cccc(F)c1` it was 0.93%.
As to `CCCn1c(-c2cc(OC)c(OC)c(OC)c2)nc2c1c(=O)[nH]c(=O)n2Cc1ccccc1`, the inhibition was -2.63%.
In the case of `Cc1nn(-c2ccccc2)cc1C(c1c(N)[nH]c(=S)[nH]c1=O)c1c(N)[nH]c(=S)[nH]c1=O` it was 4.9%.
With `COc1ccc(NS(=O)(=O)c2ccc3nc(COc4ccc(C#N)cc4)[nH]c3c2)cc1` the figure was 4.82%; with `COc1ccc(NS(=O)(=O)c2ccc3nc(COc4ccc5ccccc5c4)[nH]c3c2)cc1`, 0.01%; with `CCOc1ccc(N2C(=O)C3CC(C)=C(C)CC3C2=O)c([N+](=O)[O-])c1` (centres undefined), -11.3%.
In the case of `CCCCCn1c(SC(C)C(C)=O)nc2c1c(=O)[nH]c(=O)n2C` (centres undefined) it was -12.7%; in that of `Cc1cc(Cl)c(OCCCN(C)C)c(Br)c1`, 2.02%.
For `COc1ccc2c([N+](=O)[O-])c(Cl)[nH]c2c1`, the inhibition is -1.29%.
With `COc1cc2[nH]c3c(Cl)ncnc3c2cc1OC` the figure was -3.36%.
In the case of `CCOC(=O)C1=C(C)OC(N)=C(C#N)C1c1c(C)nn(-c2ccccc2)c1Cl` (centres undefined) it was -3.55%; in that of `Cc1ccc2c(c1)nnn2C1CCN(CC(=O)Nc2ccc(F)cc2)CC1`, -1.73%; in that of `Cc1ccc2c(c1)nnn2C1CCN(CC(=O)c2ccc(Cl)cc2)CC1`, 2.57%.
In the case of `CCSC(=Nc1ccccc1)C1=C(O)COC1=O` it was 3.26%; in that of `NCC(c1ccc(Cl)cc1Cl)c1c[nH]c2ccccc12` (centres undefined), 34.8%.
Turning to `OC(CNCCc1c[nH]c2ccccc12)c1ccccc1` (centres undefined), the inhibition is -1.92%.
With `COC(=O)c1sc(N)c(C(=O)OC)c1COC(=O)C1CC(=O)N(Cc2ccco2)C1` (centres undefined) the figure was -7.71%.
With `CCOc1ccc(CCNS(=O)(=O)c2ccc3c(c2)NC(=O)CO3)cc1OCC` the figure was -0.19%; with `CCOc1ccc(NCc2nc3ccccc3n2CCOc2ccccc2)cc1`, 33.8%.
With `c1ccc(NCc2nc3ccccc3n2CCOc2ccccc2)cc1` the figure was 5.47%; with `O=[N+]([O-])c1ccc(/C=N/Nc2nc(N3CCCCCC3)nc(N3CCCCCC3)n2)o1`, -9.1%.
Take `CCNc1nc(NCC)nc(N/N=C/c2ccccc2)n1`: the inhibition is -2.44%.
With `CC(C)NS(=O)(=O)c1ccc(CCC(=O)N2CCC(C(N)=O)CC2)cc1` the figure was -7.28%.
With `Cc1ccccc1C(=O)Oc1cc(N)n(S(C)(=O)=O)n1` the figure was -5.9%; with `NC(=O)CCCn1c(C(=O)c2ccc(Cl)cc2)c2ccc([N+](=O)[O-])cc2[n+]1[O-]`, -3.8%; with `NCCCn1c(C(=O)c2ccc(Cl)cc2)c2ccc(C(F)(F)F)cc2[n+]1[O-]`, 1.61%.
With `COc1ccc(CCN2CC(C(=O)NCc3ccco3)CC2=O)cc1OC` (centres undefined) the figure was -1.89%.
For the compound `CCN1CCN(c2ccc(S(=O)(=O)N3CCOCC3)cc2NC(=O)COc2ccc(F)cc2Cl)CC1`, the inhibition was 2.58%.
Consider `C[C@H](NC(N)=O)C(=O)Nc1ccc(OCc2ccccc2)cc1`, for which the inhibition was 2.2%.
`C/C(=N\NC(=O)c1ccccc1F)c1ccc2c(c1)Nc1ccccc1S2`: the inhibition is -0.8%.
With `C/C(=N\NC(=O)c1ccc(C)cc1C)c1ccc2c(c1)Nc1ccccc1S2`, the inhibition is 7.51%.
With `O=C1C=C(c2cccc3c2sc2ccccc23)C[C@@H](c2ccc(Cl)cc2)C1` the figure was -0.695%; with `CSc1ccc(/C=C/C(=O)Nc2ccccc2)cc1`, 10.6%.
In the case of `CCCC(=O)Nc1ccc(C(N)=O)cc1` it was -1.73%; in that of `CSc1nsc(SCC(=O)NC2CCCCC2)n1`, 66.1%; in that of `Cc1nnc(SCC(=O)N2CCCCC2)s1`, -0.73%.
